An excerpt weighted towards active compounds, which were near 21% of everything screened.
IL-1B inflam inh: inhibitors of inflammasome signaling (IL-1 beta secretion); THP-1 LPS/ATP IL-1B secretion, AlphaLISA, 16 h; hits give low values; activity change, % at 57.5 µM; 360,000 tested, 4.7% active; in the data active = activity change below about -50%; inconclusive = mostly about -30% to -49%
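THP-1 cells pretreated 1 hr with compounds (up to 57.5 uM final), then stimulated with LPS (250 ng/mL final) plus ATP (1.25 mM final); secreted IL-1B measured by AlphaLISA after 16 hr, decreased signal indicating inhibition.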
TDP1 cell CPT: growth inhibition of DT40 Tdp1-/-;hTDP1 cells with camptothecin (screen for TDP1 inhibitors) | Potency, µM (titrated, usually from 46.2 µM), without a hit: at the top dose activity change, negative = growth inhibition, hits mostly inhibitors | 420,000 tested, 12% active | AID 686979 | chicken DT40 Tdp1-/-;hTDP1 cells + 20 nM CPT, ATP luminescence, 48 h; also: potency is read from the fitted curve at half-maximal effect; nearly all actives have a fitted effect of over 55% in size
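Chicken DT40 Tdp1-/- cells stably complemented with human TDP1 were seeded at 400 cells/well in medium containing 20 nM camptothecin, exposed to pin-transferred compounds, and grown at 37 °C for at least 48 hr. Viability was read as ATP luminescence.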
ELG1 repair inh: blocks ELG1-dependent DNA repair in HEK293T cells; HEK293T ELG1-luciferase reporter, luminescence, 16 h; DNA damage induced by 5-fluorouridine; Potency, µM (top dose mostly 46.1 µM), for inactives: at the highest dose activity change, negative = inhibition, actives largely listed as inhibitors; 330,000 tested, 2.3% active; also: potency is read from the fitted curve at half-maximal effect; nearly all actives have a fitted effect of over 55% in size
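In this reporter screen, reduction of luminescence relative to DMSO vehicle indicated activity. Compounds and 5-fluorouridine were added together to 2,000 cells per well, incubated for 16 hr at 37 °C, then developed with ONE-Glo.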
TDP1 cell noCPT: qHTS for Inhibitors of human tyrosyl-DNA phosphodiesterase 1 (TDP1): qHTS in cells in absence of CPT; DT40 Tdp1-/- hTDP1 cells, no CPT, ATP luminescence, 48 h; Potency, µM (titrated, usually from 46.2 µM), for the others: at the top dose activity change, negative = growth inhibition, hits mostly inhibitors; 420,000 tested, 15% active; AID 686978, 2013; also: potency is read from the fitted curve at half-maximal effect; nearly all actives have a fitted effect of over 55% in size
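No-CPT arm: Tdp1-/-;hTDP1 DT40 cells (400/well) plus compounds, incubated ≥48 hr at 37 °C. Readout CellTiter-Glo luminescence.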
Gal4-VP16 FLuc: inhibits Gal4-VP16 luciferase reporter, ROR gamma counter-screen | AID 2546 | Potency, µM (series often up to 53.6 µM), without a hit: at the top dose activity, negative = inhibition, actives largely listed as inhibitors | Drosophila S2 Gal4-VP16 UAS-luciferase, luminescence, 20 h | 310,000 tested, 3.5% active;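 also: Gal4-VP16 expression switched on by copper sulfate through the metallothionein promoter; potency is read from the fitted curve at half-maximal effect; nearly all actives have a fitted effect of over 50% in size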
RORgamma inh: blocks mouse ROR gamma transcriptional activity | 310,000 tested, 5.4% active | P51450 | Potency, µM (doses to about 53.6 µM), for inactives: at the highest dose activity change, negative = inhibition, usual class: inhibitors | Drosophila S2 Gal4-RORgamma UAS-luciferase reporter, 20 h; also: potency is read from the fitted curve at half-maximal effect; nearly all actives have a fitted effect of over 60% in size
Target sequence (P51450 whole entry, looked up, the tested form may be a part): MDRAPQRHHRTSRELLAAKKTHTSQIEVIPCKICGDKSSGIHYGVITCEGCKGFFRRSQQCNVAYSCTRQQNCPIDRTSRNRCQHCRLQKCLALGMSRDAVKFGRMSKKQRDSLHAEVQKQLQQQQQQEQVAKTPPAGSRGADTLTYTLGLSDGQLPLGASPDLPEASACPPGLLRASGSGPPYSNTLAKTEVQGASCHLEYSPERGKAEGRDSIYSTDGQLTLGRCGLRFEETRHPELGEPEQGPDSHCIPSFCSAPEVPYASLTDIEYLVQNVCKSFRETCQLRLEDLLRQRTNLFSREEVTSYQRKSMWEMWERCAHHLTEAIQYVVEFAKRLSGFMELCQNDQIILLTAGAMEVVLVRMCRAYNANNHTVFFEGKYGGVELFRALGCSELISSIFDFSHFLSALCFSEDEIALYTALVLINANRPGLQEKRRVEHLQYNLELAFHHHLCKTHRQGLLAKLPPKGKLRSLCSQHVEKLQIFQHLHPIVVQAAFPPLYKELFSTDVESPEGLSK
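A Gal4/UAS one-hybrid system in insect cells: metallothionein-promoter Gal4–ROR gamma fusion plus Photinus luciferase reporter. Copper sulfate 700 uM final, 20 hr ambient incubation, luminescent detection after 10 min with reagent.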
* marks the source's active call; other numbers are inactive results; [ ] = dose if it differs, or a comment. Unless noted, calls follow the shape of the dose curve; as a rule, active = well fitted curve in the direction sought with a large enough effect; inconclusive = small, poorly fitted or top-dose-only effect, or another doubt; inactive = no such curve, though single readings can be large; an effect the other way counts as inactive or inconclusive. % is scaled to controls: 0 for no effect and ±100 for the full control effect.

Results for C=C1CCN(C(CC(C)C)C(=O)O)S(=O)(=O)c2ccccc21 (stereo unspecified) ?
Gal4-VP16 FLuc: 23%; RORgamma inh: 11%

How did CCN(C(=O)COC(=O)/C=C/c1ccc(C)o1)c1c(N)n(Cc2ccccc2)c(=O)[nH]c1=O do in these assays?
IL-1B inflam inh: 6; TDP1 cell CPT: -6%; ELG1 repair inh: 16%; TDP1 cell noCPT: -14%

How did CCOC(=O)N1CCC2(CC1)C(C#N)=C(N)Oc1n[nH]c(CSc3ccc(C)cc3)c12 do in these assays?
IL-1B inflam inh: 8; TDP1 cell CPT: 7.3µM*; ELG1 repair inh: -15%; TDP1 cell noCPT: inconclusive; Gal4-VP16 FLuc: 6%; RORgamma inh: -2%

Results for COc1ccc(CCNC(=O)C2CCCN(c3nc4c(C)cc(C)cc4s3)C2)cc1OC (stereo unspecified) ?
TDP1 cell CPT: 21µM*; TDP1 cell noCPT: 13µM*

What do the screens show for `COc1ccc(OC)c(-c2ccnc(-n3ncc(C(=O)N4CCN(CCO)CC4)c3C3CC3)n2)c1`?
TDP1 cell CPT: 18%; TDP1 cell noCPT: -18%

How did CCN(CC)C(=S)SCc1csc(CC(=O)Nc2ccccc2C)n1 do in these assays?
IL-1B inflam inh: 10; TDP1 cell CPT: inconclusive; ELG1 repair inh: -17%; TDP1 cell noCPT: inconclusive; Gal4-VP16 FLuc: -22%; RORgamma inh: 11µM*

How did Oc1ccccc1C=Nc1ccccc1-c1nc2ccccc2[nH]1 do in these assays?
IL-1B inflam inh: -3; TDP1 cell CPT: inconclusive; ELG1 repair inh: inconclusive; TDP1 cell noCPT: 16µM*; Gal4-VP16 FLuc: inconclusive; RORgamma inh: 31%

Results for CCc1ccc(-n2nc(C)c3c(C)cc(=O)n(CC(=O)Nc4cc(C)ccc4C)c32)cc1 ?
TDP1 cell CPT: -8%; TDP1 cell noCPT: -16%

How did NCCc1ccc(O)c(O)c1 do in these assays?
IL-1B inflam inh: -1; TDP1 cell CPT: 5.2µM*; ELG1 repair inh: 9%; TDP1 cell noCPT: 4.6µM*; Gal4-VP16 FLuc: 1%; RORgamma inh: 3%[10 µM]

What do the screens show for `COC(=O)c1cc(C)nc2c1c(=O)nc(SCc1cccc(C(F)(F)F)c1)n2C1CC1`?
TDP1 cell CPT: -5%; TDP1 cell noCPT: 3%

What do the screens show for `C=CCNC(=S)NNC(=O)CCC(O)COCCC(C)C` (stereo unspecified)?
IL-1B inflam inh: 6; TDP1 cell CPT: 1%; ELG1 repair inh: -13%; TDP1 cell noCPT: -14%; Gal4-VP16 FLuc: 3%; RORgamma inh: -37%

How did COc1ccc(C(=O)NCCc2sc(-c3ccc(F)cc3)nc2C)cc1OC do in these assays?
TDP1 cell CPT: inconclusive; TDP1 cell noCPT: 15µM*

What do the screens show for `CN(C)CCCC(C)(O)C(Cc1ccccc1)c1ccccc1` (stereo unspecified)?
IL-1B inflam inh: -17; TDP1 cell CPT: inconclusive; ELG1 repair inh: 1%; TDP1 cell noCPT: 21µM*; Gal4-VP16 FLuc: 1%; RORgamma inh: 5%

How did COCCOC(=O)c1[nH]c2c(c1C)C(=O)CC(c1ccc(N(C)C)cc1)C2 (stereo unspecified) do in these assays?
IL-1B inflam inh: -12; TDP1 cell CPT: -28%; ELG1 repair inh: inconclusive; TDP1 cell noCPT: inconclusive; Gal4-VP16 FLuc: inconclusive; RORgamma inh: 62%

How did CC(=O)c1sc(NC(=O)c2cc(-c3ccccc3)nn2-c2ccccc2)nc1C do in these assays?
IL-1B inflam inh: -61*; TDP1 cell CPT: 8.2µM*; ELG1 repair inh: 15µM*; TDP1 cell noCPT: 6.5µM*; Gal4-VP16 FLuc: inconclusive; RORgamma inh: -9%[10 µM]

How did C=CCOc1cccc(/C=C/c2nc3ccccc3c(=O)[nH]2)c1 do in these assays?
IL-1B inflam inh: -29; TDP1 cell CPT: inconclusive; ELG1 repair inh: inconclusive; TDP1 cell noCPT: -20%; Gal4-VP16 FLuc: -7%; RORgamma inh: -22%

Results for Cc1ccc(NC(=O)C2CCCN2S(=O)(=O)c2ccc3c(c2)CCC(=O)N3)cc1Cl (stereo unspecified) ?
IL-1B inflam inh: 43; TDP1 cell CPT: -21%; ELG1 repair inh: inconclusive; TDP1 cell noCPT: inconclusive; Gal4-VP16 FLuc: 6%; RORgamma inh: -25%

Results for ClCc1cc2ccccc2nc1Cl ?
IL-1B inflam inh: 0; TDP1 cell CPT: 10µM*; ELG1 repair inh: 9%; TDP1 cell noCPT: 8.2µM*; Gal4-VP16 FLuc: -18%; RORgamma inh: -5%

Results for COc1ccc(CC(=O)N2CCN(c3ccccn3)CC2)cc1OC ?
IL-1B inflam inh: 13; TDP1 cell CPT: -17%; ELG1 repair inh: -2%; TDP1 cell noCPT: -6%; Gal4-VP16 FLuc: 2%; RORgamma inh: 11%

How did Cc1ccc(NC(=O)CCC(=O)c2cccs2)cc1 do in these assays?
IL-1B inflam inh: 5; TDP1 cell CPT: -13%; ELG1 repair inh: 13%; TDP1 cell noCPT: 6%; Gal4-VP16 FLuc: -5%; RORgamma inh: 13%

How did CCS(=O)(=O)c1ccc(-c2cccc(NC(=O)COc3ccc(Cl)cc3)c2)nn1 do in these assays?
IL-1B inflam inh: 16; TDP1 cell CPT: 2%; ELG1 repair inh: 20%; TDP1 cell noCPT: 17%; Gal4-VP16 FLuc: 6%; RORgamma inh: 14%

Results for O=c1c2ccccc2nc(/C=C/c2cccc([N+](=O)[O-])c2)n1CCCO ?
IL-1B inflam inh: 0; TDP1 cell CPT: -28%; TDP1 cell noCPT: inconclusive

Results for Cc1cccc(Nc2nc(-c3ccccc3)nc3ccccc23)c1 ?
TDP1 cell CPT: inconclusive; TDP1 cell noCPT: -81%

Results for COc1ncc(-c2ccc(N3C(c4ccc([N+](=O)[O-])cc4)=Cc4ccccc4C3CC(C)=O)cc2)cn1 (stereo unspecified) ?
IL-1B inflam inh: 8; TDP1 cell CPT: inconclusive; TDP1 cell noCPT: inconclusive

Results for CC(Sc1cn(CCNC(=O)c2ccccc2F)c2ccccc12)c1ccccc1 (stereo unspecified) ?
TDP1 cell CPT: inconclusive; TDP1 cell noCPT: 21µM*

How did COc1ccc2c(c1)c(C(C)=O)c(C)n2-c1ccc(C(C)=O)cc1 do in these assays?
IL-1B inflam inh: 1; TDP1 cell CPT: -21%; ELG1 repair inh: inconclusive; TDP1 cell noCPT: inconclusive; Gal4-VP16 FLuc: -10%; RORgamma inh: 13%

Bioassay records (PubChem BioAssay)
